In the supplement of paper PMC8047044:

Assays:
[1] = system: Neuro-2a; test: neurite formation score, plate-normalized to DMSO control mean 5.04 (score (0-8 scale)); higher = more or longer neurites; details: 1 µM
Protocol: (§1)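 Neuro-2a mouse neuroblastoma cells in PLL-coated 96-well plates were pre-treated for 1 h in DMEM(+) with each kinase inhibitor at 1 µM, then switched to serum-free DMEM(-) with inhibitor to induce neurite outgrowth and fixed about 2-3 h later. Three blinded observers scored neurite formation from 0 (no neurites) to 8 (long neurites on almost all cells).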

[2] = system: Neuro-2a; test: as above; details: 0.1 µM
Protocol: as §1, with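 “at 0.1” for “at 1”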

Structure (SMILES) | neurite formation score [1] | neurite formation score [2]
CS(=O)(=O)N1CCN(Cc2cc3nc(-c4cccc5[nH]ncc45)nc(N4CCOCC4)c3s2)CC1 [GDC-0941 dimethanesulfonate] | 2.8 | 2.09
Nc1cc(N)c(N)cc1N [FAK Inhibitor 14] | 4.54 | 4.08
CCS(=O)(=O)N1CC(CC#N)(n2cc(-c3ncnc4[nH]ccc34)cn2)C1 | 4.02 | 4.58
CCN(CC)CCNC(=O)c1c(C)[nH]c(/C=C2\C(=O)Nc3ccc(F)cc32)c1C [Sunitinib] | 5.63 | 5.58
O=[N+]([O-])c1ccc(Nc2nc(N3CCOCC3)nc(N3CCOCC3)n2)cc1 | 4.21 | 5.08
CN(C[C@@H]1COCCO1)S(=O)(=O)Nc1ccc2ccc3ncc(-c4cnn(C)c4)cc3c(=O)c2c1 | 5.29 | 4.25
N#CC[C@H](C1CCCC1)n1cc(-c2ncnc3[nH]ccc23)cn1 [Ruxolitinib phosphate] | 5.02 | 4.92
Cn1cc(/C=C2\C(=O)Nc3cccnc32)c2ccccc21 | 4.54 | 4.08
O=S(=O)(NCCNC/C=C/c1ccc(Br)cc1)c1cccc2cnccc12 | 4.54 | 4.75
CN(C)C/C=C/C(=O)Nc1cc2c(Nc3ccc(F)c(Cl)c3)ncnc2cc1O[C@H]1CCOC1 [Afatinib dimaleate] | 4.91 | 4.38
CNC(=O)c1nn(C)c2c1C(C)(C)Cc1cnc(Nc3ccc(N4CCN(C)CC4)cc3)nc1-2 | 3.29 | 4.58
